Results published in PubChem BioAssay (NCI).
This is part of a sample that, as a whole, favours compounds with a hit. Of some 83,000 tested, about 20% had one in any assay.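 Values shown are percent growth following 48 h exposure of cells in 96-well plates to a single concentration of compound; below 10 was considered active.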 The source made the active and inactive calls.

Assays:
Assay in all cases: NCI-60 one-dose screen, 48 h (100 = growth as untreated, 0 = no growth, -100 = all killed)
NCI-H23 lung = system: NCI-H23 lung
NCI-H226 lung = system: NCI-H226 lung
NCI-H322M lung = system: NCI-H322M lung
HOP-62 NSCLC = system: HOP-62 NSCLC
NCI-H460 lung = system: NCI-H460 lung
HOP-92 NSCLC = system: HOP-92 NSCLC
NCI-H522 lung = system: NCI-H522 lung
A549/ATCC NSCLC = system: A549/ATCC NSCLC
786-0 renal = system: 786-0 renal
COLO 205 colon = system: COLO 205 colon
DU-145 prostate = system: DU-145 prostate
K-562 leukemia = conditions: 10 µM unless noted
MALME-3M melanoma = system: MALME-3M melanoma
MDA-MB-231 breast = system: MDA-MB-231 breast
RXF 393 renal = system: RXF 393 renal
SF-268 CNS = system: SF-268 CNS
SF-295 CNS = system: SF-295 CNS
SF-539 CNS = system: SF-539 CNS
UACC-257 melanoma = system: UACC-257 melanoma
M14 melanoma = system: M14 melanoma

Measured: growth

O=C(Nc1nc2ccc([N+](=O)[O-])cc2s1)Nc1ccccc1F
inactive: NCI-H226 lung; 10 µM unless noted 10.9% | A549/ATCC NSCLC; 10 µM unless noted 12.2% | COLO 205 colon; 10 µM unless noted 21.9% | DU-145 prostate; 10 µM unless noted 25.8% | SF-268 CNS; 10 µM unless noted 29.5% | M14 melanoma; 10 µM unless noted 16.5%
active: NCI-H23 lung; 10 µM unless noted 6.62% | NCI-H322M lung; 10 µM unless noted 8.1% | HOP-62 NSCLC; 10 µM unless noted 6.89% | NCI-H460 lung; 10 µM unless noted 2.96% | HOP-92 NSCLC; 10 µM unless noted -3.78% | NCI-H522 lung; 10 µM unless noted -16.6% | 786-0 renal; 10 µM unless noted 7.95% | K-562 leukemia 7.7% | MALME-3M melanoma; 10 µM unless noted -2.16% | MDA-MB-231 breast; 10 µM unless noted 4.62% | RXF 393 renal; 10 µM unless noted 5.7% | SF-295 CNS; 10 µM unless noted 3% | SF-539 CNS; 10 µM unless noted -8.34% | UACC-257 melanoma; 10 µM unless noted -4.98%

CC/C(=C(\c1ccc(O)cc1)c1ccc(OCCN(C)C(=O)CCOCCNC(=O)c2ccc3c(c2)CN([C@@H]2CCC(=O)NC2=O)C3=O)cc1)c1ccccc1
inactive: NCI-H23 lung; 1 µM 105% | NCI-H23 lung; 10 µM 97.2% | NCI-H226 lung; 1 µM 87.2% | NCI-H226 lung; 10 µM 66.3% | NCI-H322M lung; 1 µM 101% | NCI-H322M lung; 10 µM 88.1% | HOP-62 NSCLC; 1 µM 95.1% | HOP-62 NSCLC; 10 µM 94.4% | NCI-H460 lung; 1 µM 115% | NCI-H460 lung; 10 µM 114% | HOP-92 NSCLC; 1 µM 37.9% | HOP-92 NSCLC; 10 µM 43.7% | NCI-H522 lung; 1 µM 92.6% | NCI-H522 lung; 10 µM 95.3% | A549/ATCC NSCLC; 1 µM 85% | A549/ATCC NSCLC; 10 µM 82.2% | 786-0 renal; 1 µM 96.6% | 786-0 renal; 10 µM 93.4% | COLO 205 colon; 1 µM 95.4% | COLO 205 colon; 10 µM 94.5% | DU-145 prostate; 1 µM 105% | DU-145 prostate; 10 µM 109% | MALME-3M melanoma; 1 µM 78.4% | MALME-3M melanoma; 10 µM 52.5% | MDA-MB-231 breast; 1 µM 33.7% | MDA-MB-231 breast; 10 µM 21.8% | RXF 393 renal; 1 µM 102% | RXF 393 renal; 10 µM 90% | SF-268 CNS; 1 µM 89.3% | SF-268 CNS; 10 µM 100% | SF-295 CNS; 1 µM 96.2% | SF-295 CNS; 10 µM 93.2% | SF-539 CNS; 1 µM 94.6% | SF-539 CNS; 10 µM 88.9% | UACC-257 melanoma; 1 µM 101% | UACC-257 melanoma; 10 µM 88.3% | M14 melanoma; 1 µM 90.5% | M14 melanoma; 10 µM 92.8%

CCOc1ccccc1[C@H]1C(C(=O)c2ccc(Cl)cc2)C2(N[C@@H]1c1ccccc1)C(=O)Nc1ccc(Br)cc12 (stereo partly drawn)
active: NCI-H23 lung; 10 µM unless noted -39.1% | NCI-H226 lung; 10 µM unless noted -68.4% | HOP-62 NSCLC; 10 µM unless noted 7.94% | NCI-H460 lung; 10 µM unless noted 2.95% | HOP-92 NSCLC; 10 µM unless noted -46.9% | NCI-H522 lung; 10 µM unless noted -4.42% | 786-0 renal; 10 µM unless noted -76.5% | COLO 205 colon; 10 µM unless noted -82.3% | K-562 leukemia -13% | MALME-3M melanoma; 10 µM unless noted -15% | MDA-MB-231 breast; 10 µM unless noted -68.7% | RXF 393 renal; 10 µM unless noted -88.4% | SF-295 CNS; 10 µM unless noted -42.6% | SF-539 CNS; 10 µM unless noted -70.2% | M14 melanoma; 10 µM unless noted -38%
inactive: NCI-H322M lung; 10 µM unless noted 15.8% | A549/ATCC NSCLC; 10 µM unless noted 41% | DU-145 prostate; 10 µM unless noted 23% | SF-268 CNS; 10 µM unless noted 14.2% | UACC-257 melanoma; 10 µM unless noted 44%

CN(C)CCOc1ccc(C(=O)C2[C@H](c3ccc(Cl)cc3)[C@@H](c3ccccc3)NC23C(=O)Nc2ccc(Cl)cc23)cc1 (stereo partly drawn)
active: NCI-H23 lung; 10 µM unless noted -93.2% | NCI-H226 lung; 10 µM unless noted -82.3% | NCI-H322M lung; 10 µM unless noted -91.1% | HOP-62 NSCLC; 10 µM unless noted -82.6% | NCI-H460 lung; 10 µM unless noted -87.4% | HOP-92 NSCLC; 10 µM unless noted -89.9% | NCI-H522 lung; 10 µM unless noted -91.7% | A549/ATCC NSCLC; 10 µM unless noted -77.9% | 786-0 renal; 10 µM unless noted -94% | COLO 205 colon; 10 µM unless noted -76.9% | DU-145 prostate; 10 µM unless noted -80.3% | K-562 leukemia -76.1% | MALME-3M melanoma; 10 µM unless noted -87.8% | MDA-MB-231 breast; 10 µM unless noted -93.6% | RXF 393 renal; 10 µM unless noted -92% | SF-268 CNS; 10 µM unless noted -64% | SF-295 CNS; 10 µM unless noted -89.3% | SF-539 CNS; 10 µM unless noted -98.5% | UACC-257 melanoma; 10 µM unless noted -81.2% | M14 melanoma; 10 µM unless noted -90.1%

COc1cc(CNC(=O)C[C@H](C)CCC=C(C)C)ccc1OCc1cn(-c2ccc(Cl)c(Cl)c2)nn1
active: SF-539 CNS; 10 µM unless noted 5.3%
inactive: NCI-H23 lung; 10 µM unless noted 68.5% | NCI-H226 lung; 10 µM unless noted 50.5% | NCI-H322M lung; 10 µM unless noted 82.5% | HOP-62 NSCLC; 10 µM unless noted 95.7% | NCI-H460 lung; 10 µM unless noted 45.5% | HOP-92 NSCLC; 10 µM unless noted 51.6% | NCI-H522 lung; 10 µM unless noted 61.5% | A549/ATCC NSCLC; 10 µM unless noted 46.5% | 786-0 renal; 10 µM unless noted 80.4% | COLO 205 colon; 10 µM unless noted 53.6% | DU-145 prostate; 10 µM unless noted 76.8% | K-562 leukemia 51.9% | MALME-3M melanoma; 10 µM unless noted 77.4% | MDA-MB-231 breast; 10 µM unless noted 75.7% | RXF 393 renal; 10 µM unless noted 74.8% | SF-268 CNS; 10 µM unless noted 58.4% | SF-295 CNS; 10 µM unless noted 80.5% | UACC-257 melanoma; 10 µM unless noted 91% | M14 melanoma; 10 µM unless noted 89%

CN1CCN(C(=O)Oc2cc3c(c4ccccc24)[C@H](CCl)CN3C(=O)c2cc3cc(OCCCN4CCC4)ccc3[nH]2)[C@@H]2CSSC[C@H]21
active: NCI-H23 lung; 10 µM unless noted -72% | NCI-H226 lung; 10 µM unless noted -22.4% | NCI-H322M lung; 10 µM unless noted 2.48% | HOP-62 NSCLC; 10 µM unless noted -40.4% | NCI-H460 lung; 10 µM unless noted -35.7% | HOP-92 NSCLC; 10 µM unless noted -10% | NCI-H522 lung; 10 µM unless noted -51.7% | A549/ATCC NSCLC; 10 µM unless noted -2.8% | 786-0 renal; 10 µM unless noted -89.1% | COLO 205 colon; 10 µM unless noted -65.5% | DU-145 prostate; 10 µM unless noted -31.6% | K-562 leukemia -4.46% | MALME-3M melanoma; 10 µM unless noted -55.1% | MDA-MB-231 breast; 10 µM unless noted -9.52% | RXF 393 renal; 10 µM unless noted -71.1% | SF-268 CNS; 10 µM unless noted -10.3% | SF-295 CNS; 10 µM unless noted -7.45% | SF-539 CNS; 10 µM unless noted -58.8% | UACC-257 melanoma; 10 µM unless noted -21% | M14 melanoma; 10 µM unless noted -74.7%

O=C(Cc1c(-c2cccc([N+](=O)[O-])c2)n(-c2ncnc3c2c(-c2ccccc2)c(-c2ccccc2)n3Cc2ccccc2)[nH]c1=O)c1ccc(Cl)c(Cl)c1
active: HOP-92 NSCLC; 10 µM unless noted -2.08% | NCI-H522 lung; 10 µM unless noted 7.22% | MALME-3M melanoma; 10 µM unless noted -3.97%
inactive: NCI-H23 lung; 10 µM unless noted 16.1% | NCI-H226 lung; 10 µM unless noted 39% | NCI-H322M lung; 10 µM unless noted 79.1% | HOP-62 NSCLC; 10 µM unless noted 44.9% | NCI-H460 lung; 10 µM unless noted 33.9% | A549/ATCC NSCLC; 10 µM unless noted 45% | 786-0 renal; 10 µM unless noted 63.4% | COLO 205 colon; 10 µM unless noted 60.2% | DU-145 prostate; 10 µM unless noted 51% | K-562 leukemia 17.6% | MDA-MB-231 breast; 10 µM unless noted 37.4% | RXF 393 renal; 10 µM unless noted 44.9% | SF-268 CNS; 10 µM unless noted 62.3% | SF-295 CNS; 10 µM unless noted 12.2% | SF-539 CNS; 10 µM unless noted 60.7% | UACC-257 melanoma; 10 µM unless noted 30.9% | M14 melanoma; 10 µM unless noted 32.6%
